Records with an inconclusive call do not appear. A number with no mark means an inactive call. Activity calls are given as the source filed them. Calls come from the whole dose curve; as a rule, active = well fitted inhibition curve with a large enough effect; inconclusive = small, poorly fitted or top-dose-only effect; inactive = flat fitted curve, though single readings scatter.
target: Calcium and integrin-binding protein 1 (Homo sapiens) (UniProt Q99828); assay: Primary qHTS for Identification of Calcium Integrin Binding Protein 1 (CIB1) Competitor (AID 1508620); details: CIB1-GST / FITC-alphaIIb peptide fluorescence polarization; series mostly up to 114 µM; activity change, negative = inhibition: at the top concentration;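 note: GST tagged CIB1 binding a fluorescein labelled alphaIIb integrin peptide tracer; top concentration of the series differs between compounds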
Procedure, shortened: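 Fluorescence polarization competition: CIB1-GST (1 uM final) preincubated with compound 15 min at room temperature, then FITC-labeled alphaIIb peptide (100 nM final) added for another 15 min. Polarization read at Ex 480/Em 540.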
% is set by controls: 0 for no effect and ±100 for the full control effect.

Chain of Calcium and integrin-binding protein 1 (Homo sapiens) (Q99828 whole entry, looked up): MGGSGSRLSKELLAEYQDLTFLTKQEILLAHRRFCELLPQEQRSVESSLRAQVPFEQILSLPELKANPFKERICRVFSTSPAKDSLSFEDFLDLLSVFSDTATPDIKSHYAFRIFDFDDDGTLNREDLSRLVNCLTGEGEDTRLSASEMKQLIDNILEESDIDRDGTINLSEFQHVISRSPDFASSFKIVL

SMILES	activity change, negative = inhibition	Potency
Cc1ccnc(NCc2ccc(O)c3ncccc23)c1	11.8%	–
N#Cc1ccc(CSc2nc3ncc(Br)cc3[nH]2)cc1	34.4%	–
CC(C)CN1CC2=C(C1=O)C(c1ccccc1Cl)N=C(Nc1nc3ccccc3o1)N2 (stereo not given)	-0.571%	–
COc1cc(OC)cc(-c2nnc3n2N=C(c2ccc(OC)cc2OC)CS3)c1	11.3%	–
c1coc(CNc2nc(-c3cccs3)nc3ccccc23)c1	0.931%	–
N=c1c2c(ncn1-c1ccccc1)Oc1ccc3ccccc3c1C2c1ccc2c(c1)OCO2 (stereo not given)	4.97%	–
Cc1cc(C)n2ncc(C(=O)NC3CCC(C(C)(C)C)CC3)c2n1 (stereo not given)	–	inactive
CCC(=O)Nc1ccc(OCc2cc(C3Nc4ccccc4C(=O)N3Cc3ccccc3)ccc2OC)cc1 (stereo not given)	8.79%	–
CNc1oc(-c2cccc(-c3ccccc3)c2)nc1C#N	-12.9%	–
O=S(=O)(c1ccc(F)cc1)N1CCN(S(=O)(=O)c2ccc3c(c2)OCCO3)CC1	4.69%	–
N#Cc1c(-c2cccc([N+](=O)[O-])c2)no[n+]1[O-]	-7.22%	–
O=C(CCCc1ccccc1)NC(c1ccco1)c1cc(Cl)c2cccnc2c1O (stereo not given)	-11.4%	–
Cc1nc(CN=C2NC3=C(C(=O)CCC3)C(c3[nH]ncc3Cl)N2)cs1 (stereo not given)	-2.94%	–
Cc1cc(NS(=O)(=O)c2ccc(N(C)C(=O)Cc3ccc(Cl)c(Cl)c3)cc2)no1	-10.6%	–
CC1(C)CCC(C)(C)c2cc([S+](=O)([O-])N3CCN([S+](=O)([O-])c4c(F)cccc4F)CC3)ccc21	-1.81%	–
Cc1ccccc1N(C)C1=N[S+](=O)([O-])c2ccccc21	-6.57%	–
COc1cccc(C2c3c(ncn(-c4ccccc4C#N)c3=N)Oc3ccc4ccccc4c32)c1 (stereo not given)	-0.988%	–
Cc1c([S+](=O)([O-])N2CCN([S+](=O)([O-])c3c(F)cccc3F)CC2)sc2ccc(Cl)cc12	2.6%	–
Oc1c(CNc2ccccc2)cc(COCc2ccccc2)c2cccnc12	-1.21%	–
Cc1ccc(OCCn2c(CCNC(=O)c3cc([N+](=O)[O-])ccc3[N+](=O)[O-])nc3ccccc32)cc1	3.6%	–

SMILES	activity change, negative = inhibition	Potency
CC(=O)N1CCN(c2ccc(NCc3ccc(C)cc3)cc2)CC1	-13%	–
COc1ccc(C)cc1NC(=O)C(OC(=O)CNC(=O)c1ccccc1)c1ccccc1 (stereo not given)	2.18%	–
O=C(Cn1cc(CN(Cc2ccccc2)Cc2ccccc2)nn1)Nc1cc(C(F)(F)F)ccc1Cl	0.524%	–
O=C(CN1C(=O)CC(c2ccco2)Sc2ccccc21)Nc1ccccc1F (stereo not given)	-4.31%	–
Fc1cccc(CNc2ncnc3ccc(-c4cccnc4)cc23)c1	0.499%	–
Fc1cnc(-c2ccccc2C(F)F)nc1NCc1ccc(-c2cccnc2)cc1	-2.09%	–
O=C(NCCCc1ccccc1)C1CCN(c2nc(-c3ccc(Br)cc3)cs2)CC1	4.01%	–
CC(=O)c1ccc(N2CCN(S(=O)(=O)c3ccc4c(c3)CC(=O)N4)CC2)cc1	9.77% [at 228 µM]	–
CCn1c2cc(C)sc2c2cnn(Cc3ccccc3F)c(=O)c21	-2.69%	–
COc1ccc(C2=Nn3c(nnc3-c3cc(OC)ccc3OC)SC2)c(OC)c1	1.36%	–
Cc1ccc2nc3sc(C(=O)Nc4ccc(F)cc4)cc3cc2c1	6.16%	–
Cn1nnnc1Sc1ncnc2scc(-c3cccc(S(C)(=O)=O)c3)c12	-1.91%	–
Cc1ccc(S(=O)(=O)Nc2ccc(C(=O)Nc3ncc(-c4ccccc4)s3)cc2)cc1	5.61%	–
O=C(Nc1ccc2c(c1)OCCO2)Nc1nnc(-c2ccncc2)s1	-1%	–
c1ccc(-n2cc(-c3nnc4n3CCCCC4)c3ccccc32)cc1	-1.43%	–
CCCCN(C)C(=O)Cn1nc(-c2ccc(C(C)=O)cc2)ccc1=O	-0.249%	–
C/C(=C\c1cccc(C(F)(F)F)c1)C1Nc2cccc3cccc(c23)N1	-21.3%	–
CC(C)(C)OC(=O)NCc1nnc(-c2cc3ccccc3[nH]2)o1	-2.65%	–
O=S(=O)(NC[C@@H]1CCC[C@H](CNS(=O)(=O)c2c(F)cccc2F)C1)c1ccc2c(c1)OCCO2	–	inactive
COc1cc2ncnc(N(C)Cc3csc(C)n3)c2cc1-c1ccc2c(c1)OCO2	0.265%	–

From PubChem BioAssay (NCATS)
